Source: PubChem BioAssay (NCI)
About 83,000 compounds went through this panel and 20% of them were active in at least one assay; those are over-represented in the sample as a whole.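 Each cell line was grown in a 96-well plate and treated with one concentration of compound for 48 hours. Values below 10 were considered active.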 A number with no mark means an inactive call. Active and inactive are the calls of the source.

Assays:
Test in all cases: NCI-60 one-dose screen, 48 h (100 = growth as untreated, 0 = no growth, -100 = all killed)
[1] = system: NCI-H23 lung; settings: 10 µM unless noted
[2] = system: NCI-H226 lung; settings: 10 µM unless noted
[3] = system: DU-145 prostate; settings: 10 µM unless noted
[4] = system: MDA-MB-231 breast; settings: 10 µM unless noted
[5] = system: SF-268 CNS; settings: 10 µM unless noted
[6] = system: M14 melanoma; settings: 10 µM unless noted
[7] = system: HCT-15 colon; settings: 10 µM
[8] = system: SNB-75 CNS; settings: 10 µM unless noted
[9] = system: U251 CNS; settings: 10 µM unless noted
[10] = system: PC-3 prostate; settings: 10 µM unless noted
[11] = system: UACC-62 melanoma; settings: 10 µM unless noted
[12] = system: OVCAR-8 ovarian; settings: 10 µM unless noted
[13] = system: OVCAR-5 ovarian; settings: 10 µM unless noted
[14] = system: SK-OV-3 ovarian; settings: 10 µM unless noted
[15] = system: OVCAR-3 ovarian; settings: 10 µM unless noted
[16] = system: NCI/ADR-RES ovarian; settings: 10 µM unless noted
[17] = system: MDA-MB-435 melanoma; settings: 10 µM unless noted
[18] = system: MCF7 breast; settings: 10 µM unless noted
[19] = system: HCT-116 colon; settings: 10 µM unless noted
[20] = system: KM12 colon; settings: 10 µM unless noted

| SMILES | growth [1] [%] | growth [2] | growth [3] | growth [4] [%] | growth [5] | growth [6] | growth [7] | growth [8] [%] | growth [9] [%] | growth [10] [%] | growth [11] [%] | growth [12] | growth [13] [%] | growth [14] [%] | growth [15] | growth [16] [%] | growth [17] | growth [18] | growth [19] | growth [20] [%] |
| --- | --- | --- | --- | --- | --- | --- | --- | --- | --- | --- | --- | --- | --- | --- | --- | --- | --- | --- | --- | --- |
| C#CC1(O)CCC2(C)C(CCC3C4CCC(=O)C4(C)CCC32)C1 (stereo not given) | 97.3 | 86.4% | 109% | 101 | 97.9% | 102% | 97.5% | 84.4 | 93.9 | 90.9 | 88.7 | 97.6% | 99.8 | 97.6 | 109% | 96.4 | 101% | 104% | 92.3% | 102 |
| NC(=O)C(Br)CBr (stereo not given) | 24.1 | -18.8% (active) | -28.2% (active) | 14.3 | -23.1% (active) | -88.3% (active) | -7.98% (active) | 103 | 26.9 | 13.9 | 19.9 | -24.1% (active) | 10.9 | 80 | -85.1% (active) | 15.3 | -73.3% (active) | 2.57% (active) | -92.7% (active) | 71.4 |
| [Cl][Hg][n]1cnc2c(Cl)c(Cl)c(Cl)cc21 | 101 | 119% | 100% | 108 | 88% | 94.5% | 100% | 104 | 78.2 | 88.7 | 86.5 | 101% | 132 | 113 | 94.5% | 104 | 107% | 78.3% | 103% | 97.8 |
